In PubChem BioAssay (NCI) one finds growth inhibition data, which are given here for 21 compounds.

The panel holds about 79,000 compounds, 15% with a hit somewhere; the sample as a whole holds those more often. Values without a mark were called inactive. Activity calls are given as the source filed them. Rule as the data show it: active = growth inhibition above about 70%; inactive = the rest.

Assay [1] can be described thus: NCI Yeast Anticancer Drug Screen. Data for the rad50 strain (AID 155).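 Also: 0% = growth of vehicle-only cultures of the same strain.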 The settings on record: S. cerevisiae rad50 strain growth inhibition; at 50.0 µM; stronger effect = higher value. The method in brief:
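Inhibition values express reduced yeast growth in compound-treated cultures relative to vehicle-treated controls.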

Assay [2] can be described thus: NCI Yeast Anticancer Drug Screen. Data for the mec2-1 strain (AID 157). The settings on record: S. cerevisiae mec2-1 strain, at 50.0 µM, stronger effect = higher value. The method in brief:
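Compounds were applied to mec2-1 yeast cells. Their growth was then compared with that of vehicle-treated cultures to give growth inhibition.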

Assay [3] is described as follows: NCI Yeast Anticancer Drug Screen. Data for the sgs1 mgt1 strain (AID 161).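 Also: 0% = growth of cultures given vehicle only.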 As to conditions: S. cerevisiae sgs1 mgt1 strain, at 50.0 µM, stronger effect = higher value. An outline of the steps: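 Yeast cells carrying a defined DNA-repair defect were exposed to test compounds. Growth inhibition was measured relative to vehicle-treated controls.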
A short description of assay [4]: NCI Yeast Anticancer Drug Screen. Data for the cln2 rad14 strain (AID 165).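 Also: 0% = growth equal to vehicle treated cultures.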 As to conditions: S. cerevisiae cln2 rad14 strain, at 50.0 µM, stronger effect = higher value. An outline of the steps: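 Strain: cln2 rad14 yeast, altered in cell cycle control and DNA damage repair. Read-out: growth inhibition vs vehicle.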
Assay [5] is described as follows: NCI Yeast Anticancer Drug Screen. Data for the bub3 strain (AID 167). As to conditions: S. cerevisiae bub3 mutant strain, at 50.0 µM, stronger effect = higher value. The method in brief: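 Steps: expose the mutant yeast strain to compound; grow alongside vehicle-treated cultures; measure growth; express inhibition against the vehicle cultures.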
Assay [6] can be described thus: NCI Yeast Anticancer Drug Screen. Data for the mlh1 rad18 strain (AID 175). As to conditions: S. cerevisiae mlh1 rad18 strain growth inhibition; at 50.0 µM; stronger effect = higher value. An outline of the steps: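 A repair-deficient yeast strain is exposed to test compound, and growth is scored relative to vehicle-treated controls.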

In the case of `C1=C(c2ccccc2)C(OC2Oc3ccccc3C=C2c2ccccc2)Oc2ccccc21` (stereo unspecified), the growth inhibition in assay [1] was 23.1%; in assay [2], -2.15%; in assay [3], 6.35%; in assay [4], 11.9%; in assay [5], 22.2%; in assay [6], -3.65%.
Consider `CN(C)S(=O)(=O)c1ccc(CCc2ccc(S(=O)(=O)N(C)C)cc2)cc1`, for which the growth inhibition in assay [1] was 13.6%; in assay [2], 2.65%; in assay [3], -12.7%; in assay [4] it was 5.9%; in assay [5], 6.35%; in assay [6], 6.2%.
Regarding `O=C1C(Br)=CC(Br)=C/C1=N/Br`, the growth inhibition in assay [1] was 70.6% (active); in assay [2] it was 61.5%; in assay [3] it was 85.2% (active); in assay [4] it was 61.1%; in assay [5] it was 70% (active); in assay [6], 78.5% (active).
With `CN(C)c1ccc2c(c1)Cc1cc(N3C(=O)C=CC3=O)ccc1-2`, the growth inhibition is 97.3% (active) in assay [1]; 98% (active) in assay [2]; 98.9% (active) in assay [3]; 97.6% (active) in assay [4]; 98.2% (active) in assay [5]; 98.5% (active) in assay [6].
Turning to `CCOC(=O)CCC(NC(=O)c1ccc(Nc2nc3cc(C(F)(F)F)ccc3nc2C(=O)OCC)cc1)C(=O)OCC` (stereo unspecified), the growth inhibition in assay [1] was -20.1%; in assay [2], 0.55%; in assay [3], -14.3%; in assay [4], -1.85%; in assay [5], -10%; in assay [6], 4.9%.
Consider `CN(C)CCCC[N+](C)(C)Cc1ccc(C[N+](C)(C)CCCC[N+](C)(C)Cc2ccc(CCl)cc2)cc1`, for which the growth inhibition was -9.7% in assay [1]; -15% in assay [2]; -7.2% in assay [3]; -0.95% in assay [4]; -1.9% in assay [5]; -3.55% in assay [6].
Take `O=C(O)c1nccc2c([N+](=O)[O-])cccc12`: the growth inhibition was -2.4% in assay [1]; 6.4% in assay [2]; 16.6% in assay [3]; -13.5% in assay [4]; -4.4% in assay [5]; -12.9% in assay [6].
Regarding `O=[N+]([O-])c1cc(Br)c(F)cc1F`, the growth inhibition in assay [1] is -22.2%; in assay [2] it was 4.85%; in assay [3], -5.2%; in assay [4], -32.2%; in assay [5] it was -2.55%; in assay [6], 31.1%.
In the case of `Cc1cc(Br)ccc1C1=C(O)C(=O)NC1=O`, the growth inhibition in assay [1] was 5.55%; in assay [2], -10.4%; in assay [3], 10.7%; in assay [4], -32.3%; in assay [5], -1.7%; in assay [6] it was -5.4%.
`Nc1ccc[nH]c1=O`: the growth inhibition in assay [1] was 15.7%; in assay [2], 4%; in assay [3] it was 19.6%; in assay [4], 8.8%; in assay [5], 20.7%; in assay [6] it was -12.4%.
As to `Cc1ccc(Oc2cc(C)ccc2P(=O)(O)O)cc1`, the growth inhibition in assay [1] was 6.5%; in assay [2], 1.4%; in assay [3] it was 22.2%; in assay [4] it was 26.1%; in assay [5] it was -23.7%; in assay [6] it was 23.1%.
For `CCCCCCCCC(C)C`, the growth inhibition in assay [1] was 1.25%; in assay [2], 3.35%; in assay [3], -0.3%; in assay [4], 10.8%; in assay [5] it was 1.65%; in assay [6] it was -2.65%.
For `CON(C)CCOC(=O)c1ccc([N+](=O)[O-])cc1`, the growth inhibition in assay [1] is -5.25%; in assay [2] it was 4.15%; in assay [3] it was -2.6%; in assay [4], -21.4%; in assay [5], 3.95%; in assay [6] it was 27.2%.
On to `COc1cc(-c2cc(O)c(-c3ccc4ccccc4n3)c(=O)[nH]2)cc(OC)c1OC`, for which the growth inhibition in assay [1] is 6.75%; in assay [2], 14.6%; in assay [3], 1.6%; in assay [4], 11.8%; in assay [5] it was -27.1%; in assay [6], 23.4%.
Take `Cc1cc(N=[N+]=[N-])c2cc3c(cc2n1)OCO3`: the growth inhibition in assay [1] is -32.2%; in assay [2] it was -7.5%; in assay [3], -0.4%; in assay [4], -39%; in assay [5], 5.65%; in assay [6], 14%.
`O=C1OC2(c3ccc(O)cc3Oc3cc(O)ccc32)c2ccccc21`: the growth inhibition was 6.6% in assay [1]; 0.55% in assay [2]; 10.2% in assay [3]; 26.7% in assay [4]; -0.05% in assay [5]; -1.2% in assay [6].
For the compound `O=C(Nc1ccccc1)OCc1cnc2ccccc2c1`, the growth inhibition was 6.05% in assay [1]; -22.6% in assay [2]; 9.2% in assay [3]; -9.4% in assay [4]; 3.05% in assay [5]; -2.8% in assay [6].
With `O=C(O)C(O)c1ccc(Cl)c(Cl)c1` (stereo unspecified), the growth inhibition in assay [1] was 29.4%; in assay [2] it was -24.3%; in assay [3], 7.2%; in assay [4], -13.3%; in assay [5] it was 15.8%; in assay [6], 11.1%.
Turning to `CC1C(=O)OCC2=CCN3CCC(OC(=O)C(C)C1(C)O)C23` (stereo unspecified), the growth inhibition in assay [1] was 2.25%; in assay [2], -15.8%; in assay [3] it was -3.45%; in assay [4], 8.05%; in assay [5], 0.9%; in assay [6], -32.5%.
As for `O=C1c2ccccc2C(=O)N1c1ccccc1Cl`, the growth inhibition was 4.45% in assay [1]; -11% in assay [2]; 27.8% in assay [3]; -111% in assay [4]; 39% in assay [5]; 19.7% in assay [6].
In the case of `CC(Oc1cc(Cl)c(Cl)cc1Cl)C(=O)NC(Cc1ccccc1)C(=O)O` (stereo unspecified), the growth inhibition in assay [1] is 8.5%; in assay [2] it was 9.45%; in assay [3], 13.5%; in assay [4] it was 25.6%; in assay [5], -0.45%; in assay [6] it was 5.8%.
